PubChem BioAssay (NCATS)
Records with an inconclusive call do not appear. Unless noted, the call rests on the fitted dose curve; in most records, active means well fitted curve in either direction with a large enough effect (not every such curve was filed as active); inconclusive means small, poorly fitted or top-dose-only effect, or another doubt; inactive means flat fitted curve, though single readings scatter.

How the values were obtained:
[1] = AP1 Signaling Pathway (AID 357); conditions: ME-180 AP-1-bla reporter, EGF-induced, beta-lactamase ratio, 5 h; at 17.2 µM (top of the series) unless noted;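 further: ME-180 reporter cells stimulated with EGF at its EC50 level; on the % scale 0 is the no-effect control and ±100 the full control effect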
How it was run: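 Read-out was the 460nm/530nm emission ratio (excitation 405nm) after CCF4 loading for 2.5 hours at room temperature. Cells carried an AP-1-driven beta-lactamase reporter, were stimulated with EC50 EGF plus compound for 5 hours, and AC50 values came from titrations.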

[2] = NFAT Signaling Pathway (AID 444); conditions: Jurkat NFAT-bla M1, carbachol, beta-lactamase ratio, 5 h; at 17.2 µM (top of the series) unless noted;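 further: carbachol stimulus at about its EC50 of 1 µM final; on the % scale 0 is the no-effect control and ±100 the full control effect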
How it was run: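 Jurkat cells carrying an NFAT-driven β-lactamase reporter and co-transfected muscarinic M1 receptor were treated with compound plus carbachol (1 uM final, an EC50 level) for 5 h at 37 °C. CCF4 loading followed for 1 h at RT; 460/530 nm ratio gave %activity.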

[3] = Stat Signaling Pathway (AID 446); conditions: ME-180 SIE beta-lactamase reporter, IL-6 stimulated, 5 h; at 17.2 µM (top of the series) unless noted;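 further: ME-180 cervical cancer cells given 40 pM IL-6 alongside compound; SIE-controlled beta-lactamase reporter measured as 460/530 nm FRET emission ratio; on the % scale 0 is the no-effect control and ±100 the full control effect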
How it was run: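 Reporter line: ME-180 cervical carcinoma, SIE-beta-lactamase. Treatment: compound with 40 pM IL-6, 5 hrs, 37 C, in low-serum OPTI-MEM with 10 mM HEPES pH 7.3. Detection: 460/530 nm fluorescence.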

[4] = molecular target: Glucocorticoid receptor (Homo sapiens) (UniProt P04150); assay: GR-GFP Redistribution (AID 450;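 active means compounds whose dose series gives a full or clear partial fitted curve of increased nuclear translocation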; further: potency means the concentration at half of the fitted maximal effect)
Glucocorticoid receptor (Homo sapiens), sequence (P04150 whole entry, looked up): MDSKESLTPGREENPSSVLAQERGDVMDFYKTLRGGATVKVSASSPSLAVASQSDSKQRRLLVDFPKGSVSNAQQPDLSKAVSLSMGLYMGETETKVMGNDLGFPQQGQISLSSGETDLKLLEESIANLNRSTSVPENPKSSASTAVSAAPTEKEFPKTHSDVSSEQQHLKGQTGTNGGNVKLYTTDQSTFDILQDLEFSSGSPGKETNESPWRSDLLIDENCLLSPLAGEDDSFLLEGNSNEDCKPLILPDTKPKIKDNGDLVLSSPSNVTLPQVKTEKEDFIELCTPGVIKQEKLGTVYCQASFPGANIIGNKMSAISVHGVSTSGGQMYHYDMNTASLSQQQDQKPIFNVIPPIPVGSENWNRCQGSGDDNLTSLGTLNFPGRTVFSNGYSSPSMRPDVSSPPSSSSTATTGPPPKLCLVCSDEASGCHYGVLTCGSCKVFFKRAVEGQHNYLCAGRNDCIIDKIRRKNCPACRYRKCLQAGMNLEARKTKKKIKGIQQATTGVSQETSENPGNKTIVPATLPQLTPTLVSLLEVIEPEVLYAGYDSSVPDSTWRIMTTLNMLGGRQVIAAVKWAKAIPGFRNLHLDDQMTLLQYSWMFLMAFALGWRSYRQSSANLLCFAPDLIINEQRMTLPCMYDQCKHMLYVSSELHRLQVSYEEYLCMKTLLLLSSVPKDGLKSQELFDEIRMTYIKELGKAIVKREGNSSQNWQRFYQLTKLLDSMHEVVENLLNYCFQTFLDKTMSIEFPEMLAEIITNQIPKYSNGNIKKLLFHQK

CC(=O)c1cc(C#N)c(SCc2ccncc2)nc1C
inactive: activity change, negative = inhibition [1] -9.02% | activity change, negative = inhibition [2] -4.04% | activity, negative = inhibition [3] -3.61% | Potency [4] > 20.6 µM

CCCCNC(=O)c1cc2n(n1)C(C(F)(F)F)CC(c1ccccc1)N2 (stereo not given)
inactive: activity change, negative = inhibition [1] -14.9% | activity change, negative = inhibition [2] 11.1% | activity, negative = inhibition [3] -0.224% | Potency [4] > 20.6 µM

CC(C)OC(=O)[C@H]1[C@H](c2ccc(Cl)cc2)[C@@](C#N)(C(N)=O)[C@@H]2C=CC(C(N)=O)=CN21
inactive: activity change, negative = inhibition [1] -13.7% | activity change, negative = inhibition [2] -5.51% | activity, negative = inhibition [3] -11.5% | Potency [4] > 20.6 µM

COc1cc(Cn2ccnc2)c(OC)cc1Cn1ccnc1
inactive: activity change, negative = inhibition [1] 5.72% | activity change, negative = inhibition [2] -19.5% | activity, negative = inhibition [3] 4.23% | Potency [4] > 20.6 µM

COc1ccc(C2C=C(c3ccc(Cl)cc3)Nc3nc(NC(C)=O)nn32)cc1 (stereo not given)
inactive: activity change, negative = inhibition [1] -15.6% | activity change, negative = inhibition [2] -13.4% | activity, negative = inhibition [3] -9.52% | Potency [4] > 20.6 µM

CCOC(=O)COn1c(=O)c(-c2ccc(OC)c(OC)c2)[n+]([O-])c2ccccc21
inactive: activity change, negative = inhibition [1] -0.29% | activity change, negative = inhibition [2] -6.08% | activity, negative = inhibition [3] 4.19% | Potency [4] > 20.6 µM

Cc1c(OCc2ccccc2)c(=O)ccn1Cc1ccccc1
inactive: activity change, negative = inhibition [1] -8.27% | activity change, negative = inhibition [2] -0.234% | activity, negative = inhibition [3] 1.99% | Potency [4] > 20.6 µM

COCc1[nH]nc2c1C(c1ccnc3ccccc13)C(C#N)=C(N)O2 (stereo not given)
inactive: activity change, negative = inhibition [1] -7.4% | activity change, negative = inhibition [2] 17.7% | activity, negative = inhibition [3] -1.49% | Potency [4] > 20.6 µM

COc1ccc(OC)c(C2/C(=C(\O)c3ccc(OC)c(Cl)c3)C(=O)C(=O)N2CCN(C)C)c1 (stereo not given)
inactive: activity change, negative = inhibition [1] 10.2% | activity change, negative = inhibition [2] 2.23% | activity, negative = inhibition [3] -6.77% | Potency [4] > 20.6 µM

COC(=O)CSc1nc(C)c(C(C)=O)cc1C#N
inactive: activity change, negative = inhibition [1] 4.99% | activity change, negative = inhibition [2] -0.342% | activity, negative = inhibition [3] 7.71% | Potency [4] > 20.6 µM

CCOC(=O)c1[nH]c2cc3c(cc2c1NC(=O)CN1CC(C)CC(C)C1)OCO3 (stereo not given)
inactive: activity change, negative = inhibition [1] -14.1% | activity change, negative = inhibition [2] -21% | activity, negative = inhibition [3] -2.27% | Potency [4] > 20.6 µM

O=c1[nH]c2sc3c(c2c(=O)n1Cc1ccccc1)CCC3
inactive: activity change, negative = inhibition [1] -27.5% | activity change, negative = inhibition [2] 16.2% | activity, negative = inhibition [3] -5.31% | Potency [4] > 20.6 µM

Cc1ccc(C(C)C)c(OCCNc2nc3c(c(=O)n(C)c(=O)n3C)n2C)c1
inactive: activity change, negative = inhibition [1] -0.712% | activity change, negative = inhibition [2] 13.4% | activity, negative = inhibition [3] -22.6% | Potency [4] > 20.6 µM

CCCCCOc1ccc(C(=O)NCC(=O)NCC(=O)OCC)cc1
inactive: activity change, negative = inhibition [1] -2.64% | activity change, negative = inhibition [2] -2.75% | activity, negative = inhibition [3] -0.468% | Potency [4] > 20.6 µM

CC1(C)CC(=O)C2=C(C1)OC(N)=C(C#N)C21C(=O)N(CN2CCOCC2)c2ccccc21 (stereo not given)
inactive: activity change, negative = inhibition [1] 15.6% | activity change, negative = inhibition [2] 1.95% | activity, negative = inhibition [3] 5.03% | Potency [4] > 20.6 µM

COc1cccc(/C=C2/CN(C)CC3=C2OC(N)=C(C#N)C3c2cccc(OC)c2)c1 (stereo not given)
inactive: activity change, negative = inhibition [1] -20.4% | activity change, negative = inhibition [2] -0.393% | activity, negative = inhibition [3] -1.9% | Potency [4] > 20.6 µM

Cc1nc2c(c(=O)n1CC1CCCO1)c1nc3ccccc3nc1n2CC(C)C (stereo not given)
inactive: activity change, negative = inhibition [1] 2.75% | activity change, negative = inhibition [2] 6.99% | activity, negative = inhibition [3] 8.26% | Potency [4] > 20.6 µM

C=CCN1C(=O)CC(C(=O)NC)SC1=Nc1ccc(C(=O)OCC)cc1 (stereo not given)
inactive: activity change, negative = inhibition [1] -3.69% | activity change, negative = inhibition [2] 16.7% | activity, negative = inhibition [3] -3.3% | Potency [4] > 20.6 µM

CCOC(=O)CSc1nc(NC#N)nc(N(CC)CC)n1
inactive: activity change, negative = inhibition [1] 8.62% | activity change, negative = inhibition [2] -5.47% | activity, negative = inhibition [3] -5.41% | Potency [4] > 20.6 µM

COc1ccccc1C(=O)N1CCCC1(C#N)c1ccccc1 (stereo not given)
inactive: activity change, negative = inhibition [1] -10.1% | activity change, negative = inhibition [2] -0.126% | activity, negative = inhibition [3] -2.09% | Potency [4] > 20.6 µM

OCCOCCNc1ncnc2c1cnn2-c1ccc(Cl)cc1
inactive: activity change, negative = inhibition [1] 9.08% | activity change, negative = inhibition [2] 0.366% | activity, negative = inhibition [3] 4.43% | Potency [4] > 20.6 µM

CN(C)CC(O)COc1ccc(-c2ccc(C#N)cc2)cc1 (stereo not given)
inactive: activity change, negative = inhibition [1] 1.87% | activity change, negative = inhibition [2] 11.2% | activity, negative = inhibition [3] 2.27% | Potency [4] > 20.6 µM

CCOc1ccc(/C(O)=C2/C(=O)C(=O)N(CCN(CC)CC)C2c2ccco2)cc1 (stereo not given)
inactive: activity change, negative = inhibition [1] -1.27% | activity change, negative = inhibition [2] -3.29% | activity, negative = inhibition [3] 6.33% | Potency [4] > 20.6 µM

CC(C)=CCC(C)(C)CNC(=O)NC1CCCCC1
inactive: activity change, negative = inhibition [1] -8.2% | activity change, negative = inhibition [2] 19% | activity, negative = inhibition [3] 10.9% | Potency [4] > 20.6 µM

CCCn1nc(Oc2nc(SC)nc(N(C)C)n2)ccc1=O
inactive: activity change, negative = inhibition [1] 12.8% | activity change, negative = inhibition [2] -5.95% | activity, negative = inhibition [3] -17.7% | Potency [4] > 20.6 µM
